High-throughput results deposited in PubChem by National Center for Advancing Translational Sciences (NCATS).
SMN2 splice enh: SMN2 splice variant enhancement. HEK293 SMN2-luciferase splicing reporter, luminescence, 30-36 h. Potency, µM (titrated, usually from 46.1 µM), usual class: activators. hit rate 2.8% among 210,000. AID 1458; also: nearly all actives have a fitted effect of over 55% in size
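HEK293 cells carry an SMN2 minigene-luciferase reporter in which exon 7 inclusion puts luciferase in frame. Cells were seeded at 2000 cells/well, attached for 10-12 hours, then exposed to compounds for 30-36 hours at 37C before ONE-Glo luminescence.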
NPC1 prom act: NPC1 promoter activation. Huh7 NPC1 promoter luciferase reporter, 24 h. Potency, µM (highest dose often 9.22 µM), hits mostly activators. hit rate 2.4% among 320,000; also: nearly all actives have a fitted effect of over 60% in size
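NPC1 promoter–luciferase Huh7 cells; 24 h compound; luminescence.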
Rab9 promoter act: activates the Rab9 promoter; hit rate 2.8% among 320,000; AID 485297; Potency, µM (titrated, usually from 9.22 µM), most hits filed as activators; Huh7 Rab9 promoter-luciferase reporter, luminescence, 24 h; also: nearly all actives have a fitted effect of over 60% in size
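Luminescence read-out: Huh7 cells stably expressing Rab9-luciferase, treated 24 h with compound at 37 °C, then lysed with luciferase reagent for 10 min at ambient before reading.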
ELG1 genotox: inducers of genotoxicity in HEK293T ELG1-luciferase cells. HEK293T ELG1-luciferase reporter, luminescence, 16 h. Potency, µM (doses to about 46 µM), hits mostly activators. hit rate 1.3% among 330,000. AID 504466; also: nearly all actives have a fitted effect of over 60% in size
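After overnight (16 hr) compound treatment at 37 °C, ELG1-luciferase HEK293T cells were lysed with ONE-Glo; luminescence quantified 30 min later at room temperature.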
FLuc counter: counter-screen for miR-21 project: firefly luciferase inhibitors or activators; purified FLuc, Km substrates, luminescence inhibition; hit rate 6.9% among 360,000; AID 588342; Potency, µM (highest dose often 57.5 µM), hits mostly inhibitors; P08659; also: nearly all actives have a fitted effect of over 55% in size
Target sequence (P08659 whole entry, looked up): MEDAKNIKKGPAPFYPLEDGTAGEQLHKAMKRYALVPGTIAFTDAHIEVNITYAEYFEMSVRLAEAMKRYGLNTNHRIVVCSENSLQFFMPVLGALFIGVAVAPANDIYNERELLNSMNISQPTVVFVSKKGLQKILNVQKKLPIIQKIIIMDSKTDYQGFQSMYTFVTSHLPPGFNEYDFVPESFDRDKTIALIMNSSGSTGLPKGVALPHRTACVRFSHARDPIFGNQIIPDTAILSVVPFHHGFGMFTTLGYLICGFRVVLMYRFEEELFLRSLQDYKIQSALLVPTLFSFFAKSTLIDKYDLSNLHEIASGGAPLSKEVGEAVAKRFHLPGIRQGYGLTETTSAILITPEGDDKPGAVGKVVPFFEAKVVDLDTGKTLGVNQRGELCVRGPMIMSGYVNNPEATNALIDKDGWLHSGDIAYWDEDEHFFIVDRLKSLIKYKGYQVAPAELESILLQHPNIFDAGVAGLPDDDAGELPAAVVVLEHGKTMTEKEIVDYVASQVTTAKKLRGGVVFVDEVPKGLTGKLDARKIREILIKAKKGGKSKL
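Purified P. pyralis luciferase (10nM final) with 10uM D-luciferin and 10uM ATP (Km levels) in 50mM Tris acetate pH 7.5, 10mM Mg acetate, 0.01% Tween-20, 0.05% BSA; qHTS 6-point titration, ~60 µM downward; luminescence read.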
Numbers stand for hits; i = inactive; ? = inconclusive; nt = no result shown; [ ] = dose if it differs, or a comment. An excerpt weighted towards active compounds, which were near 7.4% of everything screened. Calls follow the shape of the dose curve; as a rule, active = well fitted curve in the direction sought with a large enough effect; inconclusive = small, poorly fitted or top-dose-only effect, or another doubt; inactive = no such curve, though single readings can be large; an effect the other way counts as inactive or inconclusive.

SMILES | SMN2 splice enh | NPC1 prom act | Rab9 promoter act | ELG1 genotox | FLuc counter
COCCn1c(N)c(N(Cc2ccccc2)C(=O)Cc2c(Cl)cccc2Cl)c(=O)[nH]c1=O | i | i | i | i | i
Nn1c(SCC(=O)Nc2ccc3c(c2)OCCO3)nncc1=O | nt | i | i | i | 21µM
COc1cccc(/C=C2\Oc3cc(OCC(=O)N4Cc5ccccc5C[C@H]4C(=O)O)ccc3C2=O)c1 | nt | i | i | i | 3µM
O=C(Nc1ccc(Cl)cc1)c1csc(Cc2ccccc2)n1 | ? | i | ? | ? | 5.4µM
CCOC(=O)c1sc(-c2ccccc2)nc1C | i | i | i | ? | 13µM
CCOc1ccc(N2C(=O)/C(=C/c3ccccc3)N=C2SC)cc1 | i | 3.5µM | ? | ? | i
Cc1cccc(OCCCn2c(CO)nc3ccccc32)c1 | nt | i | ? | i | 13.5µM
CC(=O)c1cccc(NC(=O)c2ccc(C(=O)Nc3cccc(C(C)=O)c3)nc2)c1 | i | i | i | i | i
O=C1OCCC1Sc1nnc(-c2ccc3c(c2)OCO3)o1 (stereo not drawn) | i | i | i | i | 9.53µM
CCOC(=O)N1CCN(C(=O)Cc2ccccc2OC)CC1 | nt | i | i | i | i
CCc1ccc(-c2cc(C(=O)Nc3ccc(S(=O)(=O)NC(C)=O)cc3)c3ccccc3n2)cc1 | i | ? | i | i | 0.54µM
Cc1ccc(Cc2cn3cc(-c4ccccc4)nc3s2)cc1 | 2.8µM | nt | nt | nt | 0.15µM
COc1ccc(C(=O)N2CCN(c3ncnc4c(-c5ccccc5)nsc34)CC2)cc1 | i | i | i | i | i
CCOC(=O)c1sc(NC(=S)NC(=O)CC(C)C)cc1C | i | i | ? | i | 19µM
COc1cccc(NC(=O)Nc2cc(Cl)ccc2C)c1 | i | i | i | i | i
COC(=O)c1cccc(NC(=O)c2cc(OC)c(OC)c(OC)c2Br)c1 | ? | i | i | i | i
O=C(OCC(=O)c1ccc(Br)s1)c1ccc(O)cc1 | nt | nt | nt | i | nt
C=CCNC(=S)NNC(=O)c1ccc(C)c(Cl)c1 | i | i | i[1.84 µM] | i | i
CCOc1ccccc1N1CCN(S(=O)(=O)c2ccc(C3CCCCC3)cc2)CC1 | i | nt | nt | nt | i
O=C1c2cccc3c(N4CCCCC4)ccc(c23)C(=O)N1c1cccc(O)c1 | i | i | i | i | 19µM
COc1ccc(-c2nc3cnc(N(C)C)nc3n(CCc3ccccc3)c2=O)cc1 | i | nt | nt | nt | nt
COc1ccccc1OCc1cc(C(=O)N(C)CCC2CCCCO2)no1 (stereo not drawn) | nt | 2.51µM | 1.58µM | 10.3µM | 12µM
O=C(Nc1ccccc1C(=O)O)c1cccc(NC(=O)c2ccccc2Cl)c1 | nt | i | i | i | 19µM
Cc1ccc(NC(=O)Cn2cc(C(=O)c3ccco3)c3ccccc32)cc1 | nt | nt | nt | nt | i
Cc1nc(C)c(C(=O)Nc2ncc([N+](=O)[O-])s2)o1 | 0.891µM | ? | ? | ? | 1.9µM
SMILES | SMN2 splice enh | NPC1 prom act | Rab9 promoter act | ELG1 genotox | FLuc counter
COc1cccc(C(=O)Nc2cccc(-c3ccc(N4CCOCC4)nn3)c2)c1 | nt | ? | ? | i | 2.1µM
Cc1nn(-c2cc(C(F)(F)F)ccc2Cl)c2nc(C(Cl)(Cl)Cl)[nH]c(=O)c12 | nt | i | i | i | i
CC(=O)c1ccc(Oc2nc(C)nc3c2oc2ccccc23)cc1 | nt | nt | nt | nt | i
CCC(Sc1nnc(-c2ccc(C)c(Cl)c2)n1CC)C(=O)Nc1nccs1 (stereo not drawn) | i | i | i | i | i
CC1CCc2c(sc3ncnc(NCc4cccnc4)c23)C1 (stereo not drawn) | i | i | i | i | 26.9µM
COc1cccc(S(=O)(=O)NCC(=O)Nc2ccc(C(C)(C)C)cc2)c1 | i | i | i | i | ?
Cc1cccc(C(=O)Oc2ccc(/C=N/NC(=O)c3cc(O)cc(O)c3)cc2)c1 | nt | i | i | i | ?
Fc1ccccc1-c1cc2ccccc2cn1 | nt | ? | i | ? | 4.78µM
Cc1cccc(NC(=O)c2c(O)c3ccccc3n(C)c2=O)c1 | nt | 2.8µM | 2µM | ? | ?
c1ccc2c(c1)oc1c(Nc3ccc(CN4CCOCC4)cc3)ncnc12 | i | 2.2µM | ? | 2.1µM | 8.5µM
COc1ccc(/C=C2/C(=O)N(c3cccc(F)c3)N=C2C)c(OC)c1 | nt | i | i | i | ?
CCn1nc(C)c(Br)c1-c1nc(-c2ccc(C)cc2)no1 | nt | i | i | i | 15µM
O=C(Nc1ccccc1Cl)c1cccs1 | i | i | i | i | ?
Cc1ccccc1C(=O)NNC(=O)/C=C/c1ccccc1 | i | i | i | i | i
O=C(NC(=S)NC1CCCCC1)c1ccc(F)cc1 | nt | ? | 3.98µM | ? | ?
COc1ccccc1CCNC(=O)C(=O)NCC1OCCN1S(=O)(=O)c1ccc(C)cc1 (stereo not drawn) | nt | i | i | i | i
